# IL-1B inflam inh = inhibitors of inflammasome signaling (IL-1 beta secretion). THP-1 LPS/ATP IL-1B secretion, AlphaLISA, 16 h; hits give low values. activity change, % at 57.5 µM. 4.7% of 360,000 active. AID 743279; in the data active = activity change below about -50%; inconclusive = mostly about -30% to -49%; also: % is scaled to controls: 0 for no effect and ±100 for the full control effect
#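 THP-1 cells pretreated 1 hr with compounds (up to 57.5 uM final), then stimulated with LPS (250 ng/mL final) plus ATP (1.25 mM final); secreted IL-1B measured by AlphaLISA after 16 hr, decreased signal indicating inhibition.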
# TDP1 cell CPT = DT40-hTDP1 cell growth loss with CPT; chicken DT40 Tdp1-/-;hTDP1 cells + 20 nM CPT, ATP luminescence, 48 h; Potency, µM (highest dose often 46.2 µM), without a hit: at the top dose activity change, negative = growth inhibition, usual class: inhibitors; 12% of 420,000 active; also: potency is read from the fitted curve at half-maximal effect; % is scaled to controls: 0 for no effect and ±100 for the full control effect; nearly all actives have a fitted effect of over 55% in size
#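 Cell growth measured by CellTiter-Glo luminescence after a minimum 48 h, 37 C compound exposure with 20 nM CPT in Tdp1-knockout DT40 cells stably expressing hTDP1, seeded 400/well; qHTS titration format.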
# Chronic BCR inh = inhibitors of chronic active B-cell receptor signaling; ABC-DLBCL IkBa-CBG/CBR reporter, luminescence ratio, 4 h; Potency, µM (series often up to 46.1 µM), for inactives: top-dose activity change, negative = inhibition, hits mostly inhibitors; 0.05% of 340,000 active; active = well fitted inhibition curve with a large enough effect in the signal ratio, with a control signal flat, not every such curve was filed as active; inconclusive = small, poorly fitted or top-dose-only effect, or effect the other way, or a change in a side signal; the % refers to the signal ratio;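 also: potency is read from the fitted curve at half-maximal effect; plate controls were basal doxycycline-induced cells for no effect and cells given 10 µM MG132 for full effect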
#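 TMD8 ABC-DLBCL cells carrying doxycycline-inducible green luciferase fused to IkappaBalpha plus unfused red luciferase were exposed to compounds (up to 46 uM) for 4 hrs at 37C. Activity came from the overlap-corrected green/red luminescence ratio.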
# SW480 rerep = inducers of DNA re-replication in SW480 colon cancer cells; SW480 DNA re-replication, Hoechst DNA content imaging, 48 h; Potency, µM (top dose mostly 46.1 µM), without a hit: at the top dose re-replication activation, actives largely listed as activators; 1.8% of 340,000 active; also: potency is read from the fitted curve at half-maximal effect; % of control where 0% means no effect; nearly all actives have a fitted effect of over 55% in size
#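 Compounds, transferred as 23 nL by pin tool, were incubated with cells for 48 hr; DNA content per nucleus was then quantified by Hoechst staining and fluorescence plate imaging.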
# DT40 TDP1 no CPT = qHTS for Inhibitors of human tyrosyl-DNA phosphodiesterase 1 (TDP1): qHTS in cells in absence of CPT. Potency, µM (top dose mostly 46.2 µM), inactives show at the top dose activity change, negative = growth inhibition, hits mostly inhibitors. AID 686978, 2013. DT40 Tdp1-/- hTDP1 cells, no CPT, ATP luminescence, 48 h. 15% of 420,000 active; also: potency is read from the fitted curve at half-maximal effect; % is scaled to controls: 0 for no effect and ±100 for the full control effect; nearly all actives have a fitted effect of over 55% in size
#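 Growth of hTDP1-complemented DT40 Tdp1-knockout cells is measured by ATP luminescence after at least 48 hr compound exposure at 37 °C, with DMSO substituting for the 20 nM CPT used in the parallel screen.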
# MCF10A rerep = DNA re-replication induction in MCF 10a cells. MCF 10A DNA re-replication, Hoechst nuclear intensity, 48 h. Potency, µM (top dose mostly 46.1 µM), for inactives: top-dose activity, positive = re-replication, usual class: activators. 2.9% of 350,000 active; also: potency is read from the fitted curve at half-maximal effect; % of control where 0% means no effect; nearly all actives have a fitted effect of over 50% in size
# Active calls of the source: *; u = inconclusive; x = no result shown. Shown are actives, neighbours in structure and some others; about 19% of the full set was active somewhere. Unless noted, calls follow the shape of the dose curve; as a rule, active = well fitted curve in the direction sought with a large enough effect; inconclusive = small, poorly fitted or top-dose-only effect, or another doubt; inactive = no such curve, though single readings can be large; an effect the other way counts as inactive or inconclusive.
SMILES,IL-1B inflam inh,TDP1 cell CPT,Chronic BCR inh,SW480 rerep,DT40 TDP1 no CPT,MCF10A rerep
O=C(N/N=C/c1ccsc1)c1cc(-c2ccncc2)nc2ccccc12,4,3.7µM*,u,7.3µM*,3.3µM*,9.2µM*
Cc1noc(C)c1COc1ccccc1C(=O)NNC(=O)C(C)Oc1ccccc1F (centres undefined),6,-4%,-7%,1%,-4%,1%
c1ccc2nc(-c3nc4ccccc4o3)ccc2c1,-3,14µM*,u,1%,u,-14%
COc1cc2cc(CNc3ccccc3)c(=O)n(CC(=O)Nc3ccccc3)c2cc1OC,x,u,-23%,x,18µM*,x
COc1ccc(NC(=O)CSc2nc(-c3cccc(C)c3)[nH]c2-c2ccccc2)cc1OC,x,9.2µM*,x,x,6.5µM*,x
CCC(OC(=O)c1ccco1)C(=O)NCc1ccc2c(c1)OCO2 (centres undefined),-6,-16%,4%,-1%,-18%,35%
COc1ccc([N+](=O)[O-])cc1NC(=O)Nc1cccc(Cl)c1,-19,12µM*,4%,u,9.2µM*,0%
C=CCCC(=O)Nc1nc(C)c(-c2csc(Nc3cc(OC)ccc3OC)n2)s1,-3,2.6µM*,u,23µM*,2.6µM*,u
COc1ccccc1NS(=O)(=O)c1cccc(C(=O)OCC(=O)NC2CC2)c1,9,-2%,0%,u,-15%,1%
Nc1ccc(O)c2c1C(=O)c1ccccc1C2=O,-57*,u,11%,-85%,u,-37%
CC1=Nc2ccc(C)cc2/C1=C/c1c(N)n2oc(C)cc2nc1=O,-20,7%,u,2%,-24%,18µM*
c1ccc(-c2nc(NCc3cccs3)c3ccccc3n2)cc1,-7,-14%,17%,-7%,u,21%
COc1ccccc1C(=O)OCc1cc(=O)n2ccsc2n1,-5,2%,u,0%,-5%,0%
Cc1ccc(/C=C2\SC(N3CCN(C(c4ccccc4)c4ccccc4)CC3)=NC2=O)o1,u,15µM*,u,-3%,12µM*,10%
Cc1ccc([C@@H]2C[C@H]3[C@@H](CN2S(=O)(=O)c2ccc(C)cc2)C(=O)C[C@@H](c2ccccc2)N3S(=O)(=O)c2ccc(C)cc2)cc1,30,-29%,x,x,-28%,x
COc1ccc(C(=O)N/N=C/C2CC=CCC2)cc1OC (centres undefined),24,-4%,u,4%,1%,7%
Cc1ccc2nc(-c3ccccc3C)c(CN(CC3CCCO3)C(=O)c3cccs3)cc2c1 (centres undefined),x,-6%,x,x,-9%,x
CC(=NO)C1(C)CC=CCC1CO (centres undefined),1,-2%,x,x,u,x
CCCCOc1ccc(C(C)NC(=O)CN2C(=O)CSc3ccc(S(=O)(=O)N4CCOCC4)cc32)cc1 (centres undefined),x,u,u,x,23µM*,x
O=C(c1ccco1)N1CCN(C(=O)c2ccc(-c3ccc(Cl)cc3)o2)CC1,-6,18µM*,u,-26%,u,-4%
O=C(CSc1oc(-c2ccccc2)nc1S(=O)(=O)c1ccc(Br)cc1)c1ccccc1,x,u,x,x,10µM*,x
COc1ccc(-c2cc(C(F)(F)F)n3ncc(C(=O)N4CCCCC4c4cccnc4)c3n2)cc1 (centres undefined),-8,16µM*,-14%,u,u,u
CCCC(=O)N1CCCN(c2nc(N)c3cc(OC)c(OC)cc3n2)CC1,x,-5%,x,x,-21%,x
O=C(NC(NC(=O)c1ccccc1)c1cccc([N+](=O)[O-])c1)c1ccccc1,26,-4%,-7%,-7%,-3%,-1%
O=C(Nc1cccc(C(=O)N2CCN(c3cccc(Cl)c3)CC2)c1)c1nsc2ccccc12,x,18µM*,x,x,16µM*,x
SMILES,IL-1B inflam inh,TDP1 cell CPT,Chronic BCR inh,SW480 rerep,DT40 TDP1 no CPT,MCF10A rerep
CCOC(=O)[C@]12CCCC=C1N(Cc1cccc3ccccc13)C(=O)[C@H](CC(=O)N1CCSCC1)C2,-5,u,x,x,u,x
O=C(NS(=O)(=O)c1ccc(NC(=O)C2CCCO2)cc1)c1ccccc1 (centres undefined),19,8%,15%,2%,4%,-4%
O=C1CSC(=S)N1/N=C/c1cc(Br)ccc1O,x,x,-7%,x,x,x
Cc1noc(C)c1COc1ccc(C(=O)OC(C)C(=O)Nc2ccc(S(=O)(=O)N3CCOCC3)cc2)cc1 (centres undefined),16,u,0%,-6%,u,0%
CC1(C(=O)Nc2cccnc2)Cc2c(-c3ccc4c(c3)OCO4)ccnc2O1 (centres undefined),-22,-76%,x,x,u,x
CC(C)(C)NC(=O)C(c1ccc(Cl)cc1)N(Cc1ccco1)C(=O)CCl (centres undefined),u,4.6µM*,-1%,-3%,2.9µM*,3%
c1ccc(N2CCN(Cc3ccc4c(c3)OCO4)CC2)nc1,-16,-9%,x,5%,-6%,-6%
Cc1nn2c(NCc3ccccn3)c3c(nc2c1-c1ccccc1)CCC3,x,2.6µM*,u,u,4.6µM*,-11%
CCc1cccc(C)c1NC(=O)CCOc1ccccc1,9,5%,u,-3%,2%,14%
Brc1cccc(-c2nc3c4ccccc4ccn3c2Cc2ccsc2)c1,-5,26µM*,x,x,u,x
CCC1CCCCN1C(=O)CCS(=O)(=O)c1ccccc1 (centres undefined),12,1%,6%,-8%,24%,0%

# Compound activity (PubChem BioAssay)
